Each structure is given as a SMILES string. Where “and” joins values, the source holds several entries; their conditions need not be identical. Identical values can stand only once. Results filed as inconclusive are left out. Where a call stands in place of a potency, no number is given. Some structures have more than one record in an assay (separate samples or runs), and their calls can disagree. Calls of active or inactive are those of the source. Calls follow the shape of the dose curve; as a rule, active = well fitted inhibition curve with a large enough effect; inconclusive = small, poorly fitted or top-dose-only effect; inactive = flat fitted curve, though single readings scatter.

Here are results for 36 compounds from PubChem BioAssay (NCATS).
Potency is read from the fitted curve at half-maximal effect.

The assay can be described thus: P-glycoprotein substrates identified in KB-8-5-11 adenocarcinoma cell line, qHTS therapeutic library screen (AID 1346987). Also: nearly all actives have a fitted effect of over 65% in size. The note with it: KB-8-5-11 (P-gp overexpressing) viability, CellTiter-Glo, 72 h; series mostly up to 44.5 µM. An outline of the steps:
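P-gp-mediated resistance screen: KB-8-5-11 cells treated 72 h with compounds in dose-response. CellTiter-Glo viability.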
In general terms: In qHTS, concentration-response curves come from the screen itself.
As for `COc1ccc2c3c1OC1C[C@@H](O)C=C[C@@]31CCN(C)C2` (stereo partly specified), the Potency entry was “inactive”.

With `NC(=O)NN=Cc1ccc([N+](=O)[O-])o1`, the Potency entry is “inactive”. Then `CC(C)=CC[C@@H](O)C1=CC(=O)c2c(O)ccc(O)c2C1=O`, with “inactive”. In the case of `CN(C[C@@H]1COCCO1)S(=O)(=O)Nc1ccc2ccc3ncc(-c4cnn(C)c4)cc3c(=O)c2c1`, the Potency was 18.7 µM (active) and 18.4 µM (active).

Regarding `C[C@@H]1CCN(C(=O)CC#N)C[C@H]1N(C)c1ncnc2[nH]ccc12`, the Potency result is “inactive”.

As for `CN[C@@H](C)C(=O)N[C@H]1CN(C(=O)CC(C)C)CC[C@H]2CC[C@@H](C(=O)NC(c3ccccc3)c3ccccc3)N2C1=O`, the Potency result is “inactive”. Then `O=c1cc(-c2ccc(O)cc2)oc2cc(O)cc(O)c12`, with “inactive”. Next, `N#CC1(c2ccc(NC(=O)c3cccnc3NCc3ccncc3)cc2)CCCC1`: “inactive”; `CC(C)C(=O)Oc1ccc(CO)cc1[C@H](CCN(C(C)C)C(C)C)c1ccccc1`: “inactive”. Next, `O=C(CCN1CCN(C(=O)OCc2cc(Cl)cc(Cl)c2)CC1)c1ccc2[nH]c(=O)oc2c1`: “inactive”. For `CC(C)(Cc1ccc2ccccc2c1)NC[C@@H](O)COc1cccc(Cl)c1C#N`, the Potency result is “inactive”. Then `O=c1cc(-c2ccccc2)oc2cc(O)c(O)c(O)c12`, with “inactive”.

`CC1(C)CCC(CN2CCN(c3ccc(C(=O)NS(=O)(=O)c4ccc(NCC5CCOCC5)c([N+](=O)[O-])c4)c(Oc4cnc5[nH]ccc5c4)c3)CC2)=C(c2ccc(Cl)cc2)C1`: the Potency entry was “inactive”. Next, `COC(=O)C1=CO[C@@H](O)[C@@H]2C(CO)=CC[C@@H]12`: “inactive”. Then `O=C(CCCCCCC(=O)Nc1ccccc1)NO`, with 4.61 µM (active) and 3.66 µM (active) and 6.62 µM (active); and `Cc1nnc(C(C)C)n1C1C[C@H]2CC[C@@H](C1)N2CC[C@H](NC(=O)C1CCC(F)(F)CC1)c1ccccc1` (stereo partly specified), with “inactive”. Consider `C[C@H](NC(=O)c1sccc1OCc1ccc(Cl)cc1)c1ccccc1`, for which the Potency is 14.8 µM (active). Next, `O=C(OCC#CCSc1nnc(-c2cccc3ccccc23)o1)c1cc2ccccc2s1`: “inactive”; `CC(C)n1nc(-c2ccc3oc(N)nc3c2)c2c(N)ncnc21`: 1.3 nM (active) and 32.6 nM (active). On to `COC[C@@H](c1ccc(C(F)(F)F)cc1)N1CCN(C2(C)CCN(C(=O)c3c(C)ncnc3C)CC2)C[C@H]1C`, for which the Potency result was “inactive”. On to `COCCOC(=O)C1=C(C)NC2=C(C(=O)CC(c3ccccc3OC)C2)C1c1cccc(O)c1` (stereo unspecified), for which the Potency result is “inactive”. Next, `Oc1ccc(C2CCN(c3ccnc4ccccc34)CC2)cc1O`: “inactive”; `O=C(O)c1cc(O)c2c(c1)C(=O)c1cccc(O)c1C2=O`: “inactive”; `Cc1[nH]c(C=C2C(=O)Nc3ccc(S(=O)(=O)Cc4c(Cl)cccc4Cl)cc32)c(C)c1C(=O)N1CCC[C@H]1CN1CCCC1`: “inactive”. Next, `NS(=O)(=O)c1ccc(NC2=CC(=O)c3ccccc3C2=O)cc1`: “inactive”; `NC(CO)(CO)CCc1ccc(Sc2cccc(OCc3ccccc3)c2)cc1Cl`: 20.9 µM (active); `COCCOc1nc(-c2ccc(Cl)c(Cl)c2)n(-c2ccc(NC(=O)CCl)cc2)n1`: “inactive and 14.6 µM (active)”. Then `O=C(NCc1ccncc1)C12C[C@H]3C[C@@H](C1)CC(c1ccc(Cl)cc1)(C3)C2`, with “inactive”; and `O=C1NC(=O)C(=Cc2ccc3nccnc3c2)S1`, with “inactive”; and `COc1ccc(Cc2ccc(NC(N)=O)cc2)cc1-c1cccc(Cl)c1`, with “inactive”.

For `Cc1ccc(C(C)(O)c2nc3ccccc3s2)c(C)c1` (stereo unspecified), the Potency entry was “inactive”. Take `COc1ccc2cccc(CCNC(C)=O)c2c1`: the Potency entry was “inactive”. Then `CC(C)C(=O)Nc1ncc(-c2cc(C(F)F)nn2-c2c(Cl)cccc2Cl)s1`, with 23.1 µM (active).

Consider `CC1(C)CCC2=C(O1)c1ccccc1C(=O)C2=O`, for which the Potency entry was “inactive”. Next, `O=C(O)[C@H]1O[C@H](Oc2cc3oc(-c4ccccc4)cc(=O)c3c(O)c2O)[C@H](O)[C@@H](O)[C@H]1O`: “inactive”; `COc1cc(NC(=O)c2ccc(-c3ccc(Cl)cc3)o2)cc(OC)c1`: “inactive”.
